Source: PubChem BioAssay (NCATS)
Results filed as inconclusive are left out. Active and inactive are the calls of the source. Unless noted, calls follow the shape of the dose curve; as a rule, active = well fitted curve in the direction sought with a large enough effect; inconclusive = small, poorly fitted or top-dose-only effect, or another doubt; inactive = no such curve, though single readings can be large; an effect the other way counts as inactive or inconclusive.

What was measured:
[1] = test system: Hek293T; assay: Primary qHTS to identify gynecologic anti-cancer compounds using libraries of approved drugs and bioactive compounds (AID 1345084); conditions: Gynecologic cancer cell panel viability, ATPlite luminescence, 48 h, control line for the selectivity index; series mostly up to 57.5 µM; also: % is scaled to controls: 0 for no effect and ±100 for the full control effect; nearly all actives have a fitted effect of over 55% in size
How it was run: (§1)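 Five-concentration response, 48 h; readout is ATP-driven luciferase luminescence.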

[2] = test system: JEG-3; assay: as above; conditions: Gynecologic cancer cell panel viability, ATPlite luminescence, 48 h; series mostly up to 57.5 µM
How it was run: as §1

[3] = test system: PA-1; assay: as above; conditions: Gynecologic cancer cell panel viability, ATPlite luminescence, 48 h; series mostly up to 57.5 µM
How it was run: as §1

[4] = test system: SKOV3; assay: as above; conditions: Gynecologic cancer cell panel viability, ATPlite luminescence, 48 h; series mostly up to 57.5 µM
How it was run: as §1

[5] = test system: Tov-21-G; assay: as above; conditions: Gynecologic cancer cell panel viability, ATPlite luminescence, 48 h; series mostly up to 57.5 µM
How it was run: as §1

[6] = test system: Tov112D; assay: as above; conditions: Gynecologic cancer cell panel viability, ATPlite luminescence, 48 h; series mostly up to 57.5 µM
How it was run: as §1

[7] = Drug repurposing screens with cells derived from glioblastoma tumor samples (AID 1345199); conditions: GBM patient neurospheres viability, ATP luminescence, 48 h; also: % is scaled to controls: 0 for no effect and ±100 for the full control effect; nearly all actives have a fitted effect of over 40% in size
How it was run: (§2)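 Four patient lines of CD133+ GBM neurospheres were screened at several concentrations; hits were retested in those lines plus three slower-growing GBM lines, using 48-hour treatment and ATP-based viability.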

[8] = test system: astro; assay: as above; conditions: viability, ATP luminescence, 48 h; series mostly up to 45.9 µM
How it was run: as §2

[9] = test system: OV90; assay: Primary qHTS to identify gynecologic anti-cancer compounds using libraries of approved drugs and bioactive compounds (AID 1345084); conditions: Gynecologic cancer cell panel viability, ATPlite luminescence, 48 h; series mostly up to 57.5 µM; also: % is scaled to controls: 0 for no effect and ±100 for the full control effect; nearly all actives have a fitted effect of over 55% in size
How it was run: as §1

[10] = molecular target: Nuclear receptor subfamily 1 group I member 2 (Rattus norvegicus) (UniProt Q9R1A7); assay: qHTS assay for small molecule activators of the rat pregnane X receptor (rPXR) signaling pathway (AID 651751; call rule not given here; also: 0% is about no effect); conditions: rPXR reporter cells, luciferase (One-Glo), 24 h
Sequence of Nuclear receptor subfamily 1 group I member 2 (Rattus norvegicus) (Q9R1A7 whole entry, looked up): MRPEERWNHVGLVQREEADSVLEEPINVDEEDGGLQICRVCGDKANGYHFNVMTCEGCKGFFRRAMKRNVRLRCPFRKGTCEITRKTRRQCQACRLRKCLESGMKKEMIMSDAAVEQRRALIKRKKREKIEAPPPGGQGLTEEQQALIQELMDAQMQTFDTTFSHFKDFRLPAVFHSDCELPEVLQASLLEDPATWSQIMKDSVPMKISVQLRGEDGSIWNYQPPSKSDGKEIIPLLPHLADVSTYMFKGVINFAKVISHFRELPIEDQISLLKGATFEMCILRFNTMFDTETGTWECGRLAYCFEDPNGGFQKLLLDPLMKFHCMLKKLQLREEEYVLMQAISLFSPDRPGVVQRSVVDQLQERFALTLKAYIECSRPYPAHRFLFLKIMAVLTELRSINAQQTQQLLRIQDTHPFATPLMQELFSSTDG

[11] = qHTS assay for small molecule activators of the human pregnane X receptor (PXR) signaling pathway (AID 720659; call rule not given here; also: 0% is about no effect)
[12] = at 20 µM (top of the series), tumour line C
[13] = at 21.2 µM (top of the series), tumour line B
[14] = at 21.2 µM (top of the series), tumour line D
[15] = at 21.3 µM (top of the series), tumour line A
[16] = at 45.9 µM (top of the series), tumour line B
[17] = at 45.9 µM (top of the series), tumour line D
[18] = at 46.1 µM (top of the series), tumour line C
[19] = at 46 µM (top of the series), tumour line A

C1CCN2C[C@@H]3C[C@@H](CN4CCCC[C@@H]34)[C@H]2C1
inactive: outcome [1] | outcome [2] | outcome [3] | outcome [4] | outcome [5] | outcome [6] | activity, negative = cell killing [7, 12] 4.02% | activity, negative = cell killing [7, 13] -1.82% | activity, negative = cell killing [7, 14] -18% | activity, negative = cell killing [7, 15] -22% | outcome [8]

Cc1cc(=O)[nH]c(=S)[nH]1
inactive: outcome [1] | outcome [2] | Potency [9] | outcome [3] | outcome [5] | outcome [6] | activity, negative = cell killing [7, 16] -11.2% | activity, negative = cell killing [7, 17] 2.62% | activity, negative = cell killing [7, 18] -26.3% | outcome [8] | max response [10] -6.87% | outcome [11]

Cc1cccc(C(=O)O)c1O
inactive: outcome [2] | Potency [9] | outcome [3] | outcome [4] | outcome [6] | activity, negative = cell killing [7, 16] -1.64% | activity, negative = cell killing [7, 17] -5.93% | activity, negative = cell killing [7, 19] -19.5% | activity, negative = cell killing [7, 18] -18.8% | outcome [8]

CN1CC(=O)NC1=N
inactive: outcome [1] | outcome [2] | Potency [9] | outcome [4] | outcome [5] | outcome [6] | activity, negative = cell killing [7, 16] -7.86% | activity, negative = cell killing [7, 17] -12.2% | activity, negative = cell killing [7, 19] -16.7% | activity, negative = cell killing [7, 18] -13.9% | outcome [8]

CCCC(O)C(CC)CO (stereo unspecified)
inactive: outcome [1] | outcome [2] | Potency [9] | outcome [4] | outcome [5] | outcome [6] | activity, negative = cell killing [7, 16] -12.1% | activity, negative = cell killing [7, 17] -1.2% | activity, negative = cell killing [7, 19] -19.9% | activity, negative = cell killing [7, 18] 1.39% | outcome [8] | max response [10] 7.37% | outcome [11]

NS(=O)(=O)c1cc(-c2nn[nH]n2)c(NCc2cccs2)cc1Cl
inactive: outcome [1] | outcome [2] | outcome [3] | outcome [5] | outcome [6] | activity, negative = cell killing [7, 16] 0.416% | activity, negative = cell killing [7, 17] -1.64% | activity, negative = cell killing [7, 18] -29.2% | outcome [8]

Cc1ncc(CO)c(CN)c1O
inactive: outcome [1] | outcome [5] | outcome [6] | activity, negative = cell killing [7, 16] 0.478% | activity, negative = cell killing [7, 17] 6.58% | activity, negative = cell killing [7, 19] -23.9% | activity, negative = cell killing [7, 18] -87% | outcome [8]

OC(CCN1CCCC1)(c1ccccc1)C1CCCCC1 (stereo unspecified)
inactive: outcome [1] | outcome [2] | outcome [3] | outcome [4] | outcome [5] | outcome [6] | activity, negative = cell killing [7, 12] 3.06% | activity, negative = cell killing [7, 13] -6.65% | activity, negative = cell killing [7, 14] -11.6%

C/C=C1\[C@H]2C=C(C)C[C@]1(N)c1ccc(=O)[nH]c1C2
inactive: outcome [1] | outcome [2] | Potency [9] | outcome [3] | outcome [5] | outcome [6] | activity, negative = cell killing [7, 16] -6.65% | activity, negative = cell killing [7, 17] -6.44% | activity, negative = cell killing [7, 19] -18.8% | activity, negative = cell killing [7, 18] 3.14% | outcome [8]

C[n+]1ccccc1/C=N/O
inactive: outcome [1] | outcome [2] | Potency [9] | outcome [4] | outcome [5] | outcome [6] | activity, negative = cell killing [7, 12] -23.9% | activity, negative = cell killing [7, 13] -15% | activity, negative = cell killing [7, 14] -26.7% | activity, negative = cell killing [7, 15] -10.2%

Nc1ncnc(Nc2ccccc2)n1
inactive: outcome [1] | outcome [2] | outcome [3] | outcome [4] | outcome [5] | outcome [6] | activity, negative = cell killing [7, 16] -14.8% | activity, negative = cell killing [7, 17] -23.1% | activity, negative = cell killing [7, 18] -21.6% | outcome [8]

CCN1CC(CCN2CCOCC2)C(c2ccccc2)(c2ccccc2)C1=O (stereo unspecified)
inactive: outcome [1] | outcome [2] | Potency [9] | outcome [3] | outcome [5] | outcome [6] | activity, negative = cell killing [7, 16] -13.3% | activity, negative = cell killing [7, 17] -11.4% | activity, negative = cell killing [7, 18] -23.7% | outcome [8]

CCN[C@H]1CN(CCCOC)S(=O)(=O)c2sc(S(N)(=O)=O)cc21
inactive: outcome [1] | outcome [2] | Potency [9] | outcome [4] | outcome [5] | outcome [6] | activity, negative = cell killing [7, 12] -0.607% | activity, negative = cell killing [7, 13] -9.2% | activity, negative = cell killing [7, 14] 8.52% | outcome [8]

CNCc1ccccc1
inactive: outcome [1] | outcome [3] | outcome [4] | outcome [5] | outcome [6] | activity, negative = cell killing [7, 16] -13% | activity, negative = cell killing [7, 17] -15.9% | activity, negative = cell killing [7, 19] -19.4% | activity, negative = cell killing [7, 18] -9.99% | outcome [8]

Cc1c(NC(C)C)c(=O)n(-c2ccccc2)n1C
inactive: outcome [1] | outcome [2] | Potency [9] | outcome [3] | outcome [5] | outcome [6] | activity, negative = cell killing [7, 16] 0.947% | activity, negative = cell killing [7, 17] -9.1% | activity, negative = cell killing [7, 18] -2.3% | outcome [8]

CC1(c2ccccc2)OC(C(=O)O)=CC1=O (stereo unspecified)
inactive: outcome [2] | Potency [9] | outcome [4] | outcome [5] | outcome [6] | activity, negative = cell killing [7, 16] -1.24% | activity, negative = cell killing [7, 17] -9.61% | activity, negative = cell killing [7, 18] -15.9% | outcome [8]

CCCCCCCCCCCCCCCCN
inactive: outcome [2] | Potency [9] | outcome [3] | outcome [4] | outcome [5] | outcome [6] | activity, negative = cell killing [7, 16] -8.19% | activity, negative = cell killing [7, 17] -19.2% | activity, negative = cell killing [7, 18] -20.5% | outcome [8]

O=C(O)/C=C/c1ccc(Cn2ccnc2)cc1
inactive: outcome [1] | outcome [2] | outcome [3] | outcome [4] | outcome [5] | outcome [6] | activity, negative = cell killing [7, 12] 0.197% | activity, negative = cell killing [7, 13] -8.95% | activity, negative = cell killing [7, 14] -11.8% | activity, negative = cell killing [7, 15] -28.4%

OC[C@@H](O)[C@@H](O)[C@H](O)[C@H](O)CO
inactive: outcome [2] | Potency [9] | outcome [3] | outcome [4] | outcome [5] | outcome [6] | activity, negative = cell killing [7, 16] -7.17% | activity, negative = cell killing [7, 17] -4.25% | activity, negative = cell killing [7, 19] -11.8% | activity, negative = cell killing [7, 18] -0.87% | outcome [8] | max response [10] -1.36% | outcome [11]
